Compound activity from PubChem BioAssay.
Hits are enriched below; roughly 13% of the tested compounds scored in any of these assays.
Shiga toxin inh – blocks Shiga toxin action in Vero cells | actives 9.2% (n = 290,000) | AID 2315 | inhibition, % at 38.7 µM | Vero cells, Shiga toxin protein synthesis inhibition reporter; in the data active = inhibition mostly above about 28%, no sharp cut-off; inactive = mostly below about 43%; also: 0% is about no effect
MARV entry inh – Marburg virus entry inhibition; Marburg virus pseudotyped entry inhibition, cell reporter; Potency, µM (series often up to 37.8 µM), without a hit: top-dose activity change, negative = inhibition, hits mostly inhibitors; actives 1.8% (n = 300,000); AID 540276; calls by dose curve; tested in HEK293 cells; also: potency is read from the fitted curve at half-maximal effect; % is scaled to controls: 0 for no effect and ±100 for the full control effect
LASV entry inh – inhibitors of Lassa virus binding or cell entry | Lassa virus pseudotype entry inhibition, cell reporter | Potency, µM (titrated, usually from 37.9 µM), without a hit: top-dose activity change, negative = inhibition, actives largely listed as inhibitors | actives 1.2% (n = 300,000) | AID 540256; calls by dose curve; tested in HEK293 cells; also: potency is read from the fitted curve at half-maximal effect; % is scaled to controls: 0 for no effect and ±100 for the full control effect; nearly all actives have a fitted effect of over 50% in size
CHX counter – counter-screen hit for Shiga toxin inhibitors, cycloheximide; actives 12% (n = 300,000); max response, %; cell reporter, cycloheximide protein synthesis inhibition counterscreen; in the data active = max response mostly above about 13%, no sharp cut-off; inactive = mostly below about 14%; also: read at 38.3 µM for the half of the compounds with a filed dose; 0% is about no effect
FMDV antiviral – blocks foot and mouth disease virus. FMDV antiviral cell-based qHTS. Potency, µM (series often up to 57.9 µM), for the others: at the highest dose activity change, negative = inhibition, most hits filed as inhibitors. actives 1.2% (n = 410,000). AID 1159524; calls by dose curve; tested in HEK293T cells; also: read-out not given here; potency is read from the fitted curve at half-maximal effect; % is scaled to controls: 0 for no effect and ±100 for the full control effect; nearly all actives have a fitted effect of over 45% in size
HCV inhibitor – inhibitors of hepatitis C virus infection | actives 3.4% (n = 340,000) | Huh7.5.1 HCVcc-Cre infection, luciferase reporter, 44 h | AID 651820 | Potency, µM (highest dose often 41.8 µM), for the others: at the highest dose activity change, negative = inhibition, hits mostly inhibitors; active = well fitted inhibition curve with a large enough effect; inconclusive = small, poorly fitted or top-dose-only effect, or another doubt; inactive = no such curve, though single readings can be large or run the other way; also: potency is read from the fitted curve at half-maximal effect; % is scaled to controls: 0 for no effect and ±100 for the full control effect
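Reporter virus HCVcc-Cre (~0.5 moi) infects cells exposed to compound; seeding density 1,000 cells/well with 4 h settling beforehand. Luminescence, 15 sec read, taken 44 h post-infection following a 15 min RT substrate incubation.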
An asterisk follows results filed as active; ? = inconclusive; . = no result shown; [ ] = remark or other dose.

SMILES	Shiga toxin inh	MARV entry inh	LASV entry inh	CHX counter	FMDV antiviral	HCV inhibitor
O=C(NC(C(=O)N/N=C/c1c2ccccc2cc2ccccc12)c1n[nH]c(=O)c2ccccc12)c1ccccc1 (configuration not stated)	-5	?	-19%	-4	-9%	2.5µM*
COc1ccc(S(=O)(=O)N/N=C/c2ccc(OCCN3CCOCC3)c(OC)c2)cc1	34	?	?	20*	-6%	14%
COc1ccc(-c2ccc(-c3nnn(CC(=O)N4CCOCC4)n3)cc2)cc1	28	22%	?	23*	48%	?
NC(=O)c1ccc(NC(=O)Cc2cccs2)cc1	16	?	-6%[46.1 µM]	3	-8%	20%
CN1CCN(CC(O)COC(c2ccccc2)c2ccccc2)CC1 (configuration not stated)	-5	?	-11%	9	-5%	16µM*
O=C(c1cc(-c2cccs2)on1)N1CCOCC1	104*	7%	?	37*	0%	12%
Cc1cc(C)nc(SCC(=O)c2ccc(F)cc2F)n1	.	.	.	20*	12%	0%
OC(C#Cc1ccccn1)c1cccs1 (configuration not stated)	48*	?	-26%	51*	4%	?
COc1ccc(C(=O)N2CCN(Cc3ccccc3C)CC2)cc1OC	-4	?	-17%	-2	-24%	-16%
COc1ccc(C(=O)/C=C/N(C)C)cc1	-24	?	-16%	20*	15%	13%
Cc1cccc(C(=O)N2CCc3cc(-c4csc(NC(=O)CN5CCCC5)n4)ccc32)c1	9	?	.	9	?	?
NS(=O)(=O)c1ccc(Nc2nc(-c3cccc([N+](=O)[O-])c3)cs2)cc1	14	-30%[46.1 µM]	-13%[46.1 µM]	5	?	25µM*
COc1ccc(OCCSc2nnnn2C2CCCCC2)cc1	26	?	-3%	10	-8%	-2%
Clc1cccc(Cl)c1C1Nc2cccc3cccc(c23)N1	5	?	?	3	-23%	?
c1ccc2c(c1)NC1(CCCC1)n1c-2nc2ccccc21	92*	?	-2%	27*	.	11µM*
COc1ccc(NC2=NCCC2)cc1	-17	?	11%	-1	0%	12%
c1ccc(Oc2cccc(CN3CCOCC3)c2)cc1	-14	-1%	9%	28*	-17%	17%
CCCC(=O)c1ccc(N2CCCC2)c(F)c1	76*	5%	?	37*	52%	6%
Cc1ccc(C(=O)n2ncn(C)c2=S)cc1	10	.	.	-4	-9%	21%
CCC(=O)Nc1cccc(NC(=S)NC(=O)c2cc3ccccc3o2)c1	72*	?	?	35*	5%	-24%
Fc1cc(F)cc(NC(=S)N2CCC(c3ccccc3)C2)c1 (configuration not stated)	138*	.	.	41*	26%	13%
Cc1noc(C)c1C(=O)Nc1ccc2ccccc2c1	34	5%[46.1 µM]	?	21*	15%	13%
CC(C)CC1NC(=O)N(CC(=O)c2ccc3c(c2)OCCO3)C1=O (configuration not stated)	135*	20%	0%	34*	33%	-22%
Cc1ccccc1-c1cc(=O)c2c(O)cccc2o1	28*	.	.	22*	9%	10%
O=C(Nc1cccnc1Cl)c1cc(-c2ccc(O)cc2)on1	73*	21%[46.1 µM]	0%[46.1 µM]	25*	0%	-6%
SMILES	Shiga toxin inh	MARV entry inh	LASV entry inh	CHX counter	FMDV antiviral	HCV inhibitor
COc1ccc(C)c2sc(N(CCN(C)C)C(=O)/C=C/c3cccs3)nc12	-10	.	.	-1	-17%	14µM*
CCC(=O)N(c1nnc(SCC(=O)Nc2sccc2C(N)=O)s1)C1CC1	.	.	.	.	-17%	.
O=C(NC1CCC1)C1CCC(=O)N(Cc2cccc(F)c2)C1 (configuration not stated)	-6	.	.	18	-7%	14%
O=c1c2cc([N+](=O)[O-])ccc2nc2n1CCCC2	-5	?	?	-1	-7%	0%
C[C@@H](C(=O)NC1CCCCC1)N1C(=O)N2CCc3c([nH]c4ccccc34)[C@@]2(C)C1=O	3	.	.	-3	?	0.56µM*
Cc1ccc(-c2noc(CNc3ccccc3)n2)cc1	64*	?	11%	37*	49%	-14%
COc1ccc(/C=N/n2c(SC)nnc(C(C)(C)C)c2=O)c(OC)c1	56	-6%	6.3µM*	-1	-21%	3%
CCOC(=O)c1c(-c2cccs2)csc1NC(=O)COC(=O)c1c(C)noc1C	-16	?	-27%	-3	?	?
Cc1ccc(CNC(=O)CSCc2ccccc2)cc1	71*	2%	10%	29*	28%	6%
CCOC(=O)[C@H]1[C@H]2COc3ccccc3[C@@H]2N2C(=O)[C@@H](C)NC(=O)[C@@]12C	.	.	.	.	-12%	16%
Cc1ccc(O)c(NC(=O)c2ccc3c(c2)C(=O)N(Cc2ccco2)C3=O)c1	-12	.	.	15	10%	18%
NC[C@@H](CC(=O)O)c1ccc(Cl)cc1	.	2%	.	.	?	.
CSc1ccc(Cl)c(C(=O)Nc2ccc(C)cn2)c1	36	?	?	25*	19%	1%
Cc1ccc(-c2cc(C(=O)Oc3ccc(C#N)cc3)no2)cc1	.	?	0%[46.1 µM]	.	-3%	.
CCCCNc1nc2ccccc2[nH]1	34	-15%	10%	22*	-15%	-23%
COc1ccc(/C=C/c2c(-c3ccc(OC)cc3)sc3cc(OC)c(OC)cc23)cc1	.	.	.	.	-30%	2.5µM*
O=C(NCCO)/C(=C/c1ccc2c(c1)OCO2)NC(=O)c1ccc(Br)cc1	74*	-6%[46.1 µM]	-5%	41*	-3%	-6%
O=[N+]([O-])c1ccc(-c2ccc(/C=N/Nc3nc(N4CCCCC4)nc(N4CCCCC4)n3)o2)cc1	-24	29%[46.1 µM]	9%	-1	-9%	-15%
CSc1ccc(-c2sc(Nc3ccccc3)n[n+]2-c2ccccc2)cc1	53*	.	.	36*	-13%	-30%
O=C(Nc1ccc(Cl)cc1)Nc1nccs1	47*	-17%	-14%	30*	20%	?
O=C(Nc1ccccn1)c1ccc(Br)s1	.	-34%	?	40*	33%	-10%
COc1cccc(CN2CCC(n3cc(C(=O)N4CCCCC4)nn3)CC2)c1OC	.	.	.	.	-8%	.
COc1ccc2c(c1)C13CCCC[C@@H]1C(C2)N(C)CC3 (some centres not stated)	16	.	.	-6	-14%	?
O=C(Nc1cc(Cl)ccc1Cl)c1noc2c1CCCC2	-2	.	.	2	-23%	-2%
